Compound activity as filed in PubChem.
Mito fusion act: blocks mitochondrial division or promotes mitochondrial fusion. S. cerevisiae fusion-defective mutant growth rescue, CellTiterGlo 48 h. Potency, µM (titrated, usually from 46.1 µM), inactives show at the top dose growth rescue (activation), usual class: activators. 0.23% of 320,000 active; note: % of control where 0% means no effect; nearly all actives have a fitted effect of over 45% in size
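Yeast fusion mutant, YPEG (non-fermentable carbon), compound, 48 h at 37C non-permissive; CellTiterGlo added, 10 min RT, luminescence read. Rescued growth = division inhibition.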
FUS suppressor: FUS proteinopathy suppression in yeast; Potency, µM (titrated, usually from 76.6 µM), most hits filed as activators; 0.24% of 390,000 active; S. cerevisiae FUS-expressing, growth rescue, OD600, 24 h;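 note: plate controls were DMSO vehicle for no effect and reference control for full effect; nearly all actives have a fitted effect of over 55% in size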
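Yeast FUS proteinopathy model; galactose-induced FUS (2%), starting OD 0.005. Cpds in dilution series, 24hr, 30C, 99% humidity. Abs 600 nm growth. Pos ctrl CP55940 (top 92uM final); neg ctrl DMSO.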
aSyn yeast inh: alpha-synuclein toxicity inhibition in yeast. AID 652106. Potency, µM (titrated, usually from 46.1 µM), inactives show at the top dose growth rescue (activation), usual class: activators. Yeast expressing alpha-synuclein, growth rescue, BacTiter-Glo, 24 h. 0.14% of 370,000 active; note: % of control where 0% means no effect; nearly all actives have a fitted effect of over 65% in size
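Rescue of yeast growth: cells expressing toxic alpha-synuclein, induced in galactose at OD600 0.02, incubated with compound 24 h at 30 C. ATP luminescence quantified growth; inhibitors of toxicity appear as activators.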
TDP43 rescue: rescues yeast growth from TDP-43 toxicity; AID 652104; Potency, µM (series often up to 46.1 µM), for the others: top-dose growth rescue (activation), hits mostly activators; 1.8% of 410,000 active; TDP-43 expressing yeast growth rescue, BacTiter-Glo, 24 h; note: % of control where 0% means no effect; nearly all actives have a fitted effect of over 50% in size
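Cell-based yeast growth screen: TDP-43 expression induced in galactose, inoculum OD600=0.02 after raffinose pregrowth to mid-log. Read-out BacTiter-Glo luminescence at 24 hr, 30 deg C; inhibition of toxicity seen as signal increase.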
Abeta yeast res: compounds reversing amyloid beta toxicity in yeast. yeast expressing A-beta42, growth rescue, OD600, 48 h; response scale: 0% DMSO, 100% iron-clioquinol control. 0.063% of 410,000 active. AID 1347071. Potency, µM (top dose mostly 46.1 µM), hits mostly activators; note: nearly all actives have a fitted effect of over 55% in size
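Yeast growth medium received pinned compounds, then yeast cells expressing toxic A-beta were added; plates incubated at 30 C for 48 hr. Growth read as absorbance at 600 nm, normalized to DMSO and equimolar FeCl3 plus clioquinol controls.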
The depositor's hits bear a star; ! = not confirmed by another sample; [ ] = dose if it differs, or a comment. The list is not random: actives were taken first. Their share in the collection is about 2.2%. Calls come from the whole dose curve; as a rule, active = well fitted curve in the direction sought with a large enough effect; inconclusive = small, poorly fitted or top-dose-only effect, or another doubt; inactive = no such curve, though single readings can be large; an effect the other way counts as inactive or inconclusive. Potency is the fitted concentration of half-maximal effect.

Screening Cc1cc(F)ccc1S(=O)(=O)Nc1ccc2oc3c(c2c1)CC(C)CC3 (stereo not given) returned FUS suppressor inactive, TDP43 rescue 35µM* and Abeta yeast res inactive.
O=C(c1ccc2c(c1)N(Cc1cccc(Cl)c1)C(=O)c1ccccc1S2(=O)=O)N1CCCCCC1 was read as FUS suppressor inconclusive, TDP43 rescue 12% and Abeta yeast res inactive.
Screening C=Cc1ccc(CC2(C)C(=O)Nc3c(Cl)cccc32)cc1 (stereo not given) returned FUS suppressor inactive, aSyn yeast inh 10µM*, TDP43 rescue -37% and Abeta yeast res inactive.
Screening Cc1ccc(CSc2nc3ccsc3c(=O)n2Cc2ccccn2)cc1 returned Mito fusion act inconclusive, aSyn yeast inh 3%, TDP43 rescue 35µM* and Abeta yeast res inactive.
Screening Cn1cncc1C#Cc1c(C=O)[nH]c2ccccc12 returned Mito fusion act 8%, FUS suppressor inactive, aSyn yeast inh -1%, TDP43 rescue 14% and Abeta yeast res inactive.
For COc1cccc(C2CC(=O)Nc3c2c(=O)[nH]c2ncnn32)c1OC (stereo not given) the results were FUS suppressor inactive, aSyn yeast inh -3%, TDP43 rescue 4% and Abeta yeast res inactive.
Screening CC1CCCCN1C(=O)c1ccc2c(c1)N(Cc1ccc(F)cc1)C(=O)c1ccccc1S2(=O)=O (stereo not given) returned FUS suppressor inactive, TDP43 rescue 0% and Abeta yeast res inactive.
Cc1ccc(Cn2cc(CCC(=O)NC3CCC(C)CC3)c3ccccc32)cc1 (stereo not given) was read as FUS suppressor inactive, TDP43 rescue 1% and Abeta yeast res inactive.
For O=C(Nc1ccc(C(O)(C(F)(F)F)C(F)(F)F)cc1)c1ccccc1C(F)(F)F the results were FUS suppressor inactive.
For Cc1ccc(Sc2c(C)nn(-c3ccccc3)c2OC(=O)C(C)(C)C)cc1 the results were FUS suppressor inactive, TDP43 rescue 14µM* and Abeta yeast res inactive.
Screening Cc1ccccc1-c1nnc(SCC(=O)N(C)C2CCCCC2)o1 returned FUS suppressor inactive, TDP43 rescue 12% and Abeta yeast res inactive.
COc1ccc(CN2C(=O)c3ccccc3C2c2nnnn2Cc2ccccc2)cc1 (stereo not given) was read as FUS suppressor inactive, aSyn yeast inh 6%, TDP43 rescue inconclusive and Abeta yeast res inactive.
`CCCCCCCn1c(NC(=O)CC)nc2ccccc21` gave Mito fusion act 12%, FUS suppressor inactive, aSyn yeast inh inconclusive, TDP43 rescue inconclusive and Abeta yeast res 22µM*.
`Cc1nc2nc(SCC(=O)NCc3ccccc3Cl)nn2c(C)c1Cc1ccccc1` gave FUS suppressor inactive, TDP43 rescue 8% and Abeta yeast res inactive.
CCCc1nc(SCC(=O)N2CCC(Cc3ccccc3)CC2)c2c(=O)n(C)c(=O)n(C)c2n1 was read as Mito fusion act 26%, FUS suppressor inactive, aSyn yeast inh 1%, TDP43 rescue 35µM* and Abeta yeast res inactive.
For Cc1c(C(=O)NCc2cccc(Cl)c2)sc2nc3n(c(=O)c12)CCCC3 the results were FUS suppressor inactive, TDP43 rescue 22µM* and Abeta yeast res inactive.
COC(=O)[C@]12C[C@H](CC(=O)NCc3cccc4ccccc34)C(=O)N(Cc3ccc(Cl)cc3Cl)C1=C[C@H](COCc1ccccc1)O[C@@H]2C was read as FUS suppressor inactive.
Screening CCc1nc2ccc(C(=O)N3CCN(c4ccccc4F)CC3)cc2nc1CC returned Mito fusion act -1%, FUS suppressor inconclusive, aSyn yeast inh 1%, TDP43 rescue 20µM*! and Abeta yeast res inactive.
Screening COC(=O)[C@]12C[C@H](CC(=O)N3CCC(c4ccccc4)CC3)C(=O)N(Cc3cccc4ccccc34)C1=C[C@H](C(C)(C)C)O[C@@H]2C returned FUS suppressor inactive.
Screening CC(C)Oc1ccc(S(=O)(=O)N2CCCCC2)cc1NC(=O)C1=COCCO1 returned Mito fusion act 8%, FUS suppressor inactive, aSyn yeast inh 5%, TDP43 rescue 11% and Abeta yeast res inactive.
`O=C(N/N=C/c1cccc(C(F)(F)F)c1)c1cc2c(s1)-c1ccccc1CC2` gave Mito fusion act 2%, FUS suppressor inactive, aSyn yeast inh -2%, TDP43 rescue -4% and Abeta yeast res inactive.
`Cc1ccc(C2CCN(C(=O)Nc3ccccc3)C2)cc1` (stereo not given) gave Mito fusion act -1%, FUS suppressor inactive, aSyn yeast inh 7%, TDP43 rescue 10µM* and Abeta yeast res inactive.
Screening O[C@@H]1COC(Nc2ccc(N=Nc3ccccc3)cc2)C[C@@H]1O (stereo not given in full) returned Mito fusion act -3%, FUS suppressor inactive, aSyn yeast inh -2%, TDP43 rescue 13µM* and Abeta yeast res inactive.
COc1cccc(/C=C2\SC(=S)N(CCCC(=O)N(CCO)c3ccccc3)C2=O)c1 was read as Mito fusion act -7%, FUS suppressor inconclusive, aSyn yeast inh inconclusive, TDP43 rescue 22µM* and Abeta yeast res inactive.
For CCCCCC(=O)NC(=S)Nc1cccc(C(C)=O)c1 the results were Mito fusion act -2%, FUS suppressor inactive, aSyn yeast inh 4%, TDP43 rescue -14%[0.397 µM] and Abeta yeast res 8.9µM*.
Screening CC(C)Oc1ccc(C2CC(=O)N(C)C2=O)cc1 (stereo not given) returned Mito fusion act -2%, FUS suppressor inactive, aSyn yeast inh -1%, TDP43 rescue 17% and Abeta yeast res inactive.
For CC(C)(C)OC(=O)NCCCC[C@H](NC(=O)c1nc[nH]c1C(=O)NC1CCN(C(=O)OC(C)(C)C)CC1)C(=O)OC(C)(C)C the results were Mito fusion act -15%, FUS suppressor 14µM*, aSyn yeast inh -9%, TDP43 rescue 15% and Abeta yeast res inactive.
Cc1nc(N2CCCC2)ncc1C(=O)Nc1ccc(F)cc1F was read as FUS suppressor inactive, TDP43 rescue inconclusive and Abeta yeast res inactive.
`CCOC(=O)C1CCN(S(=O)(=O)c2ccccc2[N+](=O)[O-])CC1` gave FUS suppressor inactive, aSyn yeast inh 0%, TDP43 rescue 16% and Abeta yeast res inactive.
Screening CCOc1ccc(NC(=O)CC2C(=O)N(c3ccc(OC)cc3)C(=O)N2C2CCCCC2)cc1 (stereo not given) returned FUS suppressor 40µM*, TDP43 rescue -12% and Abeta yeast res inactive.
`Cc1ccccc1NC(=O)C(C)SCc1ccccc1` (stereo not given) gave Mito fusion act 2%, FUS suppressor inactive, aSyn yeast inh 9%, TDP43 rescue 15% and Abeta yeast res inactive.
